Results: PubChem BioAssay (NCATS)
Records with an inconclusive call do not appear. Unmarked numbers belong to inactive results. Active and inactive are the calls of the source. Calls come from the whole dose curve; as a rule, active = well fitted inhibition curve with a large enough effect; inconclusive = small, poorly fitted or top-dose-only effect; inactive = flat fitted curve, though single readings scatter.

system: CRL-7250; assay: Cytotoxic Profiling of Annotated Libraries Using Quantitative High-Throughput Screening (AID 1296008); settings: Five cell lines viability, CellTiter-Glo ATP luminescence, 48-72 h; max response: active compounds read low; note: nearly all actives have a fitted effect of over 60% in size
Procedure, shortened: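 Cytotoxicity was measured as CellTiter-Glo ATP luminescence, read after 10 min at room temperature. Compound treatment of the cells lasted 48 or 72 hr at 37 degrees Celsius in a qHTS format.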
% is set by controls: 0 for no effect and ±100 for the full control effect; potency is the fitted concentration of half-maximal effect.

Row | SMILES | outcome | max response [%] | Potency
1 | CC(C)S(=O)(=O)N[C@H]1CCOC[C@@H]1c1ccc(-c2ccc(C#N)s2)cc1 | inactive | – | –
2 | C/C=C(\C)C(=O)OCC1OC(OC2OC(COC(=O)/C(C)=C/C)C(OC3OC(CO)C(OC(=O)/C(C)=C/C)C(OC(=O)/C(C)=C/C)C3O)C(O)C2O)C(O)C(O)C1OC1OC(CO)C(OC(=O)/C(C)=C/C)C(OC(=O)/C(C)=C/C)C1O (stereo unspecified) | – | -8.02 | –
3 | CC1(C(=O)O)CCCC2(C)C3CCC4CC3(CCC12)CC4=O (stereo unspecified) | – | -1.87 | –
4 | Nc1ncnc2c([C@@H]3N[C@H](CO)[C@@H](O)[C@H]3O)c[nH]c12 | – | -1.11 | –
5 | COc1ccc(C2COc3cc(O)ccc3C2)c(O)c1 (stereo unspecified) | – | -2.17 | –
6 | Cc1onc(C(=O)N2CCN(C(c3ccc(Cl)cc3)c3ccc(Cl)cc3)CC2)c1[N+](=O)[O-] | – | – | 580 nM (active)
7 | CC(C)CC(=O)O[C@@H]1OC=C(CO[C@@H]2O[C@H](CO)[C@@H](O)[C@H](O)[C@H]2O)[C@H]2[C@@H]3O[C@H]3[C@@](O)(CO)[C@@H]12 | – | -0.109 | –
8 | CC(=O)OC[C@H]1O[C@H](O[C@]2(CO)O[C@H](CO)[C@@H](OC(=O)/C=C/c3ccccc3)[C@@H]2O)[C@H](O)[C@@H](O)[C@@H]1O | – | -26.1 | –
9 | CC(=O)OC1C(OC(=O)c2ccccc2)C2C(C)(C)CC(=O)CC2(C)C23CCC(C)(C2)C(O)CC13 (stereo unspecified) | – | -5.07 | –
10 | NC1CCCCN(c2c(F)cc3c(=O)c(C(=O)O)cn(C4CC4)c3c2Cl)C1 (stereo unspecified) | – | 3.42 | –
11 | C[C@@H]1CC[C@]2(C(=O)O[C@@H]3O[C@H](CO)[C@@H](O)[C@H](O)[C@H]3O)CC[C@]3(C)C(=CCC4[C@@]5(C)C[C@@H](O)[C@H](O)[C@](C)(C(=O)O)C5CC[C@]43C)[C@@H]2[C@]1(C)O (stereo partly specified) | inactive | – | –
